# PrP UTR inh: inhibition of PrP 5' UTR reporter expression; cell-based PrP 5' UTR mRNA reporter, plate reader; inhibition, % (concentration not given with the values); 0.35% of 340,000 active; in the data active = inhibition above about 52%
# FadD28 binding: inhibitors of Mycobacterium tuberculosis FadD28 bisubstrate binding. FadD28 bisubstrate probe binding, fluorescence polarization. inhibition, % at 12.5 µM. 0.22% of 360,000 active; in the data active = inhibition above about 8.5%, passing the limit was not always enough
# Mtb BioA inh: BioA (M. tuberculosis) enzyme inhibition | purified M. tuberculosis BioA enzyme, plate reader | inhibition, % at 9.99 µM | 0.096% of 360,000 active | AID 602481; in the data active = inhibition above about 40%
# Yp Topo-I inh: Y. pestis Topo-I inhibition via cleavage products. activity, % at 10 µM. Y. pestis Topo-I cleavage product accumulation, plate reader. 0.064% of 360,000 active; in the data active = activity above about 50%, passing the limit was not always enough
# PfHsp40 yeast: rescue of PfHsp40-mediated yeast toxicity; S. cerevisiae expressing PfHsp40, growth rescue, ATP luminescence; growth rescue, % at 12.5 µM; 0.68% of 340,000 active; AID 504582; in the data active = growth rescue above about 28%, passing the limit was not always enough;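 note: yeast W303a lacking pdr1 and pdr3 grown in galactose medium; growth measured after three days at 30 °C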
# Numbers stand for hits; – = inactive; · = no result shown. Compounds with a hit are over-represented: about 1.1% of the library has one in this group of screens.
SMILES,PrP UTR inh,FadD28 binding,Mtb BioA inh,Yp Topo-I inh,PfHsp40 yeast
O=c1[nH]c(CN2CCN(c3ccccc3O)CC2)nc2scc(-c3ccccc3Cl)c12,–,–,–,–,29
O=C(N/N=C/C=C/c1ccccc1)c1ccncc1,–,–,–,–,–
CO[C@@H]1CN(C)C(=O)c2cc(NS(C)(=O)=O)ccc2OC[C@@H](C)N(C(=O)C2CCOCC2)C[C@H]1C,·,·,–,·,·
COc1ccc(C(=O)Oc2ccc(/C=N/Nc3ccc(Cl)c(C(=O)O)c3)cc2OC)cc1,–,9.5,–,–,–
CCOC(=O)c1ccc(N2C(=O)c3n[nH]c(C)c3C2c2ccc(OC)cc2)cc1 (configuration not stated),–,–,–,–,–
CCC(=O)Nc1ccc2c(c1)C(=O)N(C)C[C@@H](OC)[C@H](C)CN(C(=O)C1CC1)[C@H](C)CO2,·,·,–,·,·
Cc1ccc(S(=O)(=O)Oc2cccc(/C=N/n3cnnc3)c2)cc1,–,–,·,–,–
CCCC(=O)Nc1ccc2c(c1)C(=O)N(C)[C@H]1CC[C@H](CC(=O)Nc3ccccc3)O[C@@H]1CO2,·,·,–,·,·
Cc1ccc(-c2csc(NC(CO)c3nc4ccccc4n3CCOCCO)n2)cc1 (configuration not stated),–,–,–,–,34
Cc1ccc(-c2cc(C(=O)Nc3ccc(S(=O)(=O)Nc4onc(C)c4C)cc3)[nH]n2)c(O)c1,–,14,–,–,–
Cc1c(Cc2ccccc2)c(NCCN(C)C)n2c(nc3ccccc32)c1C#N,–,–,–,–,171
Cc1ccc(S(=O)(=O)Nc2ccc3c(c2)CC(=O)N([C@@H](C)CO)C[C@H](C)[C@@H](CN(C)Cc2ccccc2)O3)cc1,·,·,–,·,·
C[C@@H]1CN([C@@H](C)CO)C(=O)c2cc(-c3cccc(F)c3)cnc2O[C@H]1CN(C)C(=O)Nc1ccccc1F,·,·,–,·,·
O=C1CC(N2CCCCCC2)C(=O)N1c1ccc2c(c1)OCO2 (configuration not stated),–,–,–,–,78
S=C1SCN(Cc2ccccc2)CN1Cc1ccccc1,–,–,–,–,–
O=C(O)c1ccc(N=N/C(=N\Nc2ccc(C(=O)O)cc2)c2ccccc2)cc1,–,–,–,–,–
CCCCCCCCCCCCCCCCn1cc[n+](C)c1,–,49,·,–,–
O=C(O)c1cc(-c2ccc(/C=N/Nc3ccc(Cl)cc3)o2)ccc1Cl,–,15,–,–,–
C[C@@H]1CN([C@@H](C)CO)C(=O)c2cc(NC(=O)C3CCCCC3)ccc2O[C@@H]1CN(C)C(=O)Nc1cccc2ccccc12,·,·,–,·,·
C[C@@H]1CCCCO[C@H](CN(C)C(=O)c2ccncc2)[C@@H](C)CN([C@H](C)CO)C(=O)c2cc(NC(=O)CCCN(C)C)ccc2O1,·,·,–,·,·
COc1cccc(S(=O)(=O)Nc2ccc3c(c2)OC[C@@H](C)N(C(=O)Cc2cccnc2)C[C@H](C)[C@H](OC)CN(C)C3=O)c1,·,·,–,·,·
O=[N+]([O-])c1ccc(C=NNc2ccccc2)cc1,–,–,–,–,30
O=C(C[C@H]1CC[C@H]2[C@@H](COC[C@H](O)CN2C(=O)c2ccccc2F)O1)NCc1ccc(Cl)cc1,·,·,–,·,·
CCN1/C(=C/C=C/c2sc3ccccc3[n+]2CC)Sc2ccccc21,–,–,–,–,254
C[C@@H]1CN([C@H](C)CO)C(=O)c2cc(NC(=O)Cc3ccccc3)ccc2O[C@@H](C)CCCCO[C@@H]1CN(C)C(=O)c1ccncc1,·,·,–,·,·
SMILES,PrP UTR inh,FadD28 binding,Mtb BioA inh,Yp Topo-I inh,PfHsp40 yeast
Cc1ccc(COC(=O)c2cc([N+](=O)[O-])ccc2N2CCOCC2)cc1,77,–,–,–,–
O=C(NCc1ccccc1F)c1ccc2c(c1)OCO2,–,–,–,–,–
COc1ccc(C2=CC3=C(Br)C(=O)C(C)(OC(=O)c4ccco4)C(=O)C3=CO2)cc1 (configuration not stated),–,10,–,–,–
CN(C)C(=O)C[C@@H]1CC[C@H]2[C@H](COc3ccc(NC(=O)C4CC4)cc3C(=O)N2C)O1,·,·,–,·,·
Cc1cc(-n2ccnc2)n2c(nc3ccccc32)c1C#N,–,–,–,–,38
Cc1cc(C)c(Nc2cc(S(=O)(=O)O)c(N)c3c2C(=O)c2ccccc2C3=O)c(C)c1,–,64.5,·,–,70.6
O=Cc1cc(OCc2ccccc2)ccc1[B-](F)(F)F,–,–,–,–,160
C=CC(=O)Nc1cccc(Nc2nc(N[C@H]3CC[C@H](N(C)C)CC3)nc3c2ncn3C(C)C)c1,71,–,–,–,–
COCC(=O)N1C[C@H](C)[C@H](OC)CN(C)C(=O)c2ccc(NC(=O)C3CCC3)cc2OC[C@@H]1C,·,·,–,·,·
CCOc1ccc2nc3cc(N=Nc4ccc(N)nc4N)ccc3c(N)c2c1,–,24.6,·,–,–
Cn1c(SCC(=O)NCc2cccs2)nnc1-c1ccncc1,–,–,–,55.6,–
CCN1/C(=C/c2ccc3cc(C)ccc3[n+]2CC)Sc2ccccc21,–,–,·,–,–
O=C(CNS(=O)(=O)c1ccc([N+](=O)[O-])cc1)N/N=C\c1ccc(O)cc1,–,–,–,–,–

# Compound activity: PubChem BioAssay, Broad Institute
